tim10-1 inh = growth inhibitors of tim10-1 mutant yeast; S. cerevisiae tim10-1 ts strain growth, BacTiter-Glo, 24 h; 330,000 compounds, 2.2% hits; inhibition, % at 20 µM; AID 463190;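 active = inhibition of at least 40%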;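 also: mutant grown at 25 °C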
NLRP3 yeast inh = blocks the NALP3 inflammasome reconstituted in yeast; 330,000 compounds, 0.39% hits; AID 2825; Yeast reconstituted NLRP3/ASC/caspase-1, beta-gal luminescence, 24 h; inhibition, % at 10 µM;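 active = inhibition of 50% or more; inactive = inhibition below 50%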
TIM10 inh = inhibits growth of TIM10 yeast strain. S. cerevisiae TIM10 strain growth, BacTiter-Glo luminescence, 24 h. inhibition, % at 10 µM. 330,000 compounds, 1.4% hits. AID 463195;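 active = inhibition of 40% or more at the single tested concentration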;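 also: wild-type TIM10 isogenic control strain grown at permissive 25 °C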
SKKanGAS inh = SKKanGAS growth inhibition | S. pyogenes SKKanGAS, kanamycin growth, BacTiter-Glo, 6 h | inhibition, % at 7.5 µM | 300,000 compounds, 1.3% hits | AID 1662;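 active = mean replicate score, as percent of positive control median, at least 50; inconclusive = mean below 50 but one replicate at or above 50; inactive = mean and every replicate below 50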;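 also: strain carries kanamycin resistance gene driven by streptokinase promoter and grows in 40 µg/ml kanamycin; loss of luminescence reflects streptokinase promoter inhibition or plain growth inhibition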
PfHsp90 set2 = reduces growth (ATP signal) of yeast expressing P. falciparum Hsp90; S. cerevisiae expressing PfHsp90, BacTiter-Glo ATP, 48 h; yeast lacking PDR1 and PDR3 efflux regulators; inhibition, % at 9.4 µM; 310,000 compounds, 0.32% hits; AID 504621;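 active = every replicate shows inhibition above about 80%, whatever the replicate mean, limit read from the data; inconclusive = mean inhibition reaches the set limit but some replicate falls short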
tim23-1 inh = tim23-1 yeast growth inhibition; S. cerevisiae tim23-1 growth, BacTiter-Glo luminescence, 24 h; inhibition, % at 20 µM; 330,000 compounds, 1.3% hits; AID 463212;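 active = growth inhibition of the mutant yeast at or above 50%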;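 also: temperature-sensitive mutant grown at 25 °C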
tim10 confirm = TIM10 yeast growth inhibition, confirmed. inhibition, % at 10 µM. S. cerevisiae tim10 strain growth, BacTiter-Glo luminescence, 24 h. AID 463215. 4,600 compounds, 63% hits. shares compounds with TIM10 inh;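 active = inhibition of yeast growth at or above a set limit in either of two replicates at 10 µM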; also: this counterscreen used the strain with wild-type TIM10
Each line names hits and unclear results; the compound was inactive in the other large screens (follow-up assays come after a bar, where shown). Rows were chosen to be rich in hits. Some 4.6% of all compounds tested hit in one or more screens of this group.

CN(c1ccccc1)S(=O)(=O)c1ccc(NC(=S)NC(=O)C2CC2)cc1	TIM10 inh 41 | tim10 confirm inactive
CCn1nc(C(=O)OC(C(=O)c2c[nH]c3ccccc23)c2ccccc2)c2ccccc2c1=O (stereo unspecified)	none (no result: PfHsp90 set2)
O=C(Nc1ccc(N2CCN(C(=O)c3ccccc3)CC2)c(Cl)c1)c1ccco1	TIM10 inh 45 | tim10 confirm 36
Cc1cccc(CSCCNC(=S)Nc2ccccc2)c1	TIM10 inh 48 | tim10 confirm inactive
CCn1ncc(Br)c1C(=O)Nc1ccc(C(=O)OC(C)C)cc1	TIM10 inh 44 | tim10 confirm inactive
COCC(C)n1c(C)cc(C(=O)COC(=O)c2c(C)nn(-c3ccccc3)c2C)c1C (stereo unspecified)	TIM10 inh 43 | tim10 confirm inactive
C=CCn1c(O)c(N=Nc2ccccc2O)c2ccccc21	TIM10 inh 49, PfHsp90 set2 195 (no result: SKKanGAS inh) | tim10 confirm 65
O=C(N/N=C/c1ccc(O)cc1)c1[nH]c2ccc(Br)cc2c1-c1ccccc1	SKKanGAS inh inconclusive
O=C(Nc1cccc(S(=O)(=O)N2CCCCC2)c1)C1CC1	none (no result: SKKanGAS inh)
Cc1cc2occ(CC(=O)N(C)CC(=O)Nc3cccc(F)c3)c2cc1C	none
COc1ccc(Cn2c(=O)oc3ccc(C)cc32)cc1	TIM10 inh 97 | tim10 confirm inactive
O=C(COc1ccc(Cl)cc1Cl)NNC(=S)Nc1ccc(F)cc1	TIM10 inh 45 | tim10 confirm 38
Cc1ccc(C(=O)N/C(=C\c2ccccc2F)c2nc(=S)[nH][nH]2)cc1	none
COC1OC2COC(c3ccccc3)OC2C(O)C1NC(=O)c1ccccc1 (stereo unspecified)	none (no result: tim10-1 inh, NLRP3 yeast inh, TIM10 inh, SKKanGAS inh, tim23-1 inh)
O=C(c1ccc(Br)cc1)c1cc2ccc(O)cc2oc1=O	none
O=CNCCCc1nc2ccccc2n1CCc1ccccc1	none
CC(C)(C)n1cnc2cc(NC(=O)c3ccccc3)ccc21	TIM10 inh 58 | tim10 confirm 64
Cc1ccc(C(=O)NC(=S)Nc2ccccc2N2CCCC2)cc1[N+](=O)[O-]	TIM10 inh 43 | tim10 confirm inactive
COc1ccc(N2CCN(CCCNC(=O)Cn3c(=O)c4cccn4c4ccccc43)CC2)cc1	TIM10 inh 46 | tim10 confirm inactive
O=C(Cn1cnc2c(oc3ccccc32)c1=O)c1ccccc1	TIM10 inh 49 (no result: PfHsp90 set2) | tim10 confirm inactive
O=S(=O)(c1ccc(Br)s1)N1CCC2(CC1)OCCO2	none
CCCN(CC1CC1)c1nc(N)c(C#N)c(CC#N)c1C#N	none
O=c1cc(-c2ccccc2)n(S(=O)(=O)c2ccccc2)o1	none
CCOC(=O)c1sc(Nc2nc3c(OC)cccc3s2)nc1C	none
Cc1ccc(S(=O)(=O)N2CCOCC2)cc1C(=O)Nc1nc(-c2cccnc2)cs1	none
Cc1cccc(N2CCN(C(c3ccccc3)c3nnnn3C(C)(C)C)CC2)c1C (stereo unspecified)	TIM10 inh 41 | tim10 confirm inactive
COc1cccc(-n2nnnc2S(C)(=O)=O)c1	TIM10 inh 59 | tim10 confirm 48
COc1ccc(/C=N/NC(=O)c2ccoc2C)cc1OC	none
Cc1ccc(OCc2cc(C(=O)N(C)Cc3cnn(-c4ccccc4C)c3)no2)cn1	none
Cc1ccccc1OCCC(=O)N1CCN(S(=O)(=O)c2ccc(Br)cc2)CC1	none (no result: SKKanGAS inh)
Cc1c(Cl)cccc1NC(=O)CNC(=O)C1CCN(C(=O)Nc2ccccc2)CC1	none (no result: SKKanGAS inh)
Cc1cc(Cl)ccc1OCC(=O)NNC(=O)c1cccnc1	TIM10 inh 80 | tim10 confirm inactive
COc1ccccc1NC(=S)N/N=C/c1ccc(O)cc1	TIM10 inh 53 | tim10 confirm inactive
CCc1ccc(N(C(=O)c2ccco2)C(C(=O)NC2CCCC2)c2ccco2)cc1 (stereo unspecified)	TIM10 inh 42 | tim10 confirm inactive
Cc1sc2ncnc(N3CCOCC3)c2c1C	none
Cc1ccc(N=Cc2cc(Cc3ccccc3Cl)cc([N+](=O)[O-])c2O)c(O)c1	TIM10 inh 52, SKKanGAS inh inconclusive, PfHsp90 set2 111 | tim10 confirm 34
O=C(N/N=C/c1ccc([N+](=O)[O-])o1)c1sc2ccccc2c1Cl	TIM10 inh 69, PfHsp90 set2 104 | tim10 confirm 65
O=C(Nc1ccc2c(c1)ncn2-c1ccccc1)c1ccco1	TIM10 inh 51 | tim10 confirm 50
O=[N+]([O-])c1ccc(NCCCNS(=O)(=O)c2ccccc2)cc1	none
COc1ccc(/C=N/NC(=S)N[C@H]2CC3CCC2C3)cc1 (stereo partly specified)	TIM10 inh 47 | tim10 confirm 36
CCCc1ccc(C#N)c(SC2CC(=O)N(c3ccc(OC)cc3)C2=O)n1 (stereo unspecified)	none
CN(C)/C=C(/C(=O)c1ccccc1)n1cncn1	none
O=C(NCc1cccs1)c1cccn2c(=O)c3sccc3nc12	none
COc1ccc(C2(O)CCN(CC(=O)Nc3nc(-c4ccccc4)cs3)CC2)cc1	TIM10 inh 52 | tim10 confirm 43
COc1ccc(C(=O)NCC(=O)Nc2ccc(F)cc2)cc1OC	TIM10 inh 50 | tim10 confirm inactive
COc1ccc(-c2nc(SC)n(C(=O)c3ccco3)n2)cc1	TIM10 inh 42 | tim10 confirm inactive
O=C(NC1CCCCCC1)c1cc(S(=O)(=O)N2CCOCC2)ccc1N1CCCCC1	TIM10 inh 44 (no result: PfHsp90 set2) | tim10 confirm inactive
Cn1cccc1/C=N/NC(=O)c1sc2ccccc2c1Cl	TIM10 inh 46 | tim10 confirm 49
COC(=O)[C@@H]1CCCN1C(=O)CCc1nnc(CCC2CCCCC2)o1	TIM10 inh 45 | tim10 confirm inactive
Cc1c(Cl)cn2c(=O)cc(CN(C)Cc3nc4ccccc4c(=O)[nH]3)nc2c1Cl	none (no result: PfHsp90 set2)
Cc1ccc2nc(-c3ccncc3)c(NC3CCCC3)n2c1	none
O=C(Nc1ccccc1)c1ccccc1N=Cc1ccccc1O	none
O=C(CNC(=O)c1ccc(Br)o1)NCC1COc2ccccc2O1 (stereo unspecified)	none (no result: SKKanGAS inh)
CSCCC(NC(=O)c1ccccc1Br)C(=O)N1CCCCCCC1 (stereo unspecified)	none
CCN(CC)c1ccc(/C=N/NC(=S)NCc2ccccc2)cc1	TIM10 inh 44 | tim10 confirm inactive
CCCCCCCCCCOC(=O)Cn1c(COc2cccc(C)c2)[n+](C)c2ccccc21	TIM10 inh 51, SKKanGAS inh 101, PfHsp90 set2 105 | tim10 confirm 34
Cc1cc(C)nc(N/N=C/c2ccccc2OCc2cccc(Br)c2)n1	TIM10 inh 48 | tim10 confirm inactive
COC(=O)Nc1ccc(S(=O)(=O)N2CCC(C(=O)NCc3ccc4c(c3)OCO4)CC2)cc1	none (no result: SKKanGAS inh)

Screening data: PubChem BioAssay, several laboratories
